Laboratory results: PubChem BioAssay (NCI)
Compounds without any hit were thinned out: in the full panel of roughly 79,000, 15% have a hit. Calls of active or inactive are those of the source. No stated cut-off is given here; in the data, active means growth inhibition above about 70%; inactive means the rest.

assay: NCI Yeast Anticancer Drug Screen. Data for the rad50 strain (AID 155);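 further: 0% = growth of vehicle-only cultures of the same strain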; settings: S. cerevisiae rad50 strain growth inhibition; at 11.0 µM; hits give high values
How it was run: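 DNA repair mutant yeast, compound exposure, growth read-out; inhibition is taken relative to vehicle.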

SMILES	growth inhibition
CCOP(=O)(OCC)C(Cc1ccccc1)N=C(c1ccccc1)c1ccccc1 (centres undefined)	27% (inactive)
CCc1ncnc2cc(OCC3CO3)c(OC)cc12 (centres undefined)	72% (active)
CCOC(=O)[C@H]1Nc2ccccc2C2c3ccccc3CC21 (some centres undefined)	-4% (inactive)
O=CNc1ccc2c(c1)C(=O)c1ccccc1-2	37% (inactive)
CCOc1ccc2c(c1)c(CC(=O)O)cn2C	48% (inactive)
OC1CSCCCSCCSCCCSC1	-3% (inactive)
N#Cc1c(N)[nH]c2ccc(Sc3ccccc3)cc12	23% (inactive)
Cc1ccc(-c2ccc(Nc3c4ccccc4nc4ccccc34)cc2)cn1	90% (active)
c1ccc2c(c1)NC(NC1Nc3ccccc3N1)N2	8% (inactive)
OC(COc1cccc2ccccc12)CN1CCOCC1 (centres undefined)	42% (inactive)
CCC/C(Cl)=N\OC(=O)Nc1ccc(Br)cc1	86% (active)
COc1ccc(/C=C2\SC(=S)N(/C=C/c3nc4ccccc4[nH]c3=O)C2=O)cc1OC	12% (inactive)
O=C(NNc1ccnc2cc(Cl)ccc12)/C(=C\c1ccccc1Cl)NC(=O)c1ccccc1	14% (inactive)
CSC1=NNC(SC)=NN1	15% (inactive)
Cc1c(C2=C(Br)C(=O)N(C)C2=O)c(=O)n(C)c(=O)n1C	46% (inactive)
NCCNc1ccc(NCCN)c2c1C(=O)c1c(O)ccc(O)c1C2=O	87% (active)
Cn1c(=O)c(-c2ccccc2)c(N=[N+]=[N-])c2ccccc21	20% (inactive)
CCCCCCCCCCCCCCCCCCOCC(O)COP(=O)(O)OCC1OC(n2cc(F)c(=O)[nH]c2=O)CC1O (centres undefined)	54% (inactive)
CCS(=O)(=O)c1ccc(/C=C/C=N/NC(=S)NCC(C)C)cc1	-4% (inactive)
CCC(=O)Oc1c(Cl)cc(Cl)c2ccccc12	-1% (inactive)

SMILES	growth inhibition
COc1cc2c3c(cccc3c1)C(=O)N(CCN(C)C)C2=O	29% (inactive)
CN(C)c1ccc(C(C#N)=C(C#N)C#N)cc1	6% (inactive)
O=C(CCCN1CCC2(CC1)CC(=O)N(N1CCCCCC1)C2=O)c1ccc(F)cc1	33% (inactive)
O=C1C2C(C(=O)N1c1ccc(OCc3ccccc3)cc1)C1c3ccccc3C2C2CCCCN21 (centres undefined)	13% (inactive)
CCN(CC)CCC(=O)c1ccc(Oc2ccc(F)cc2)cc1	-17% (inactive)
O=Nc1c(NO)ccc2nn(-c3ccccc3)nc12	96% (active)
CC(=O)SCCC[Si](C)(C)CCCSC(C)=O	5% (inactive)
O=C(O)C1CCCCC1c1c2ccc(=O)c(O)c-2oc2c(O)c(O)ccc12 (centres undefined)	-16% (inactive)
Cc1ccc(NN(NC(=O)OC(C)C)C(=O)OC(C)C)cc1	-1% (inactive)
O=C1c2ccccc2C(=O)c2cc(CBr)ccc21	29% (inactive)
Cc1c(C(Cc2ccccc2N(C)C(=O)/C=C\C(=O)O)c2c[nH]c3ccccc23)c2ccccc2n1C (centres undefined)	-9% (inactive)
CC(C)/C(Cl)=N\OC(=O)Nc1ccc(F)cc1	12% (inactive)
O=C1OC(=O)C2CCCC3CCCC1C32 (centres undefined)	93% (active)
CCOC(=O)C(NC(=O)c1ccccc1)(N1CCN(c2cc3c(cc2F)c(=O)c(C(=O)O)cn3C2CC2)CC1)C(F)(F)F (centres undefined)	14% (inactive)
COc1ccc(NC(=S)N/N=C(\c2ccccc2)c2ccccn2)cc1	-34% (inactive)
C=CCC1=C(C)C(OC(=O)/C=C/c2ccccc2)CC1=O (centres undefined)	2% (inactive)
NNc1c(F)c(F)cc(F)c1F	-18% (inactive)
COP(=O)(OC)/C(=C\C1=CN(C(c2ccccc2)(c2ccccc2)c2ccccc2)CN1)NC=O	-17% (inactive)
COC(=O)c1cc(-c2ccc(C)cc2)[nH]c(=O)c1C#N	0% (inactive)
